MEP2 TOR yeast – modulators of TOR pathway MEP2-GFP in S. cerevisiae; S. cerevisiae MEP2-GFP strain, flow cytometry GFP, 3 h; 100% = DMSO control level; AID 2016; GFP response vs DMSO, % at 10 µM; 330,000 compounds, 0.51% hits;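 active means GFP response versus DMSO above a set limit, roughly screen mean plus 3 SD, cut at about 180% in these data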;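 further: median GFP fluorescence of the barcode-gated MEP2-GFP cells per well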
Efflux pump inh – blocks antifungal efflux pumps in multiplex yeast assay. S. cerevisiae Candida pump triplex, Nile Red efflux. inhibition, % at 10 µM. 330,000 compounds, 0.44% hits. AID 485275;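 active means plate passing quality check with inhibition over a set limit, or well fluorescence over plate mean plus 4 SD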;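 further: Nile Red retained in pooled yeast measured as flow cytometry median fluorescence; 0% = buffer negative control and 100% = Enniatin B positive control; higher means more Nile Red kept so more efflux inhibition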
CIT2 TOR yeast – alters CIT2-GFP fluorescence in TOR pathway yeast screen | GFP response vs DMSO, % at 10 µM | AID 2029 | 320,000 compounds, 0.065% hits | S. cerevisiae CIT2-GFP strain, flow cytometry, 3 h; 100 means same as DMSO wells;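 active means GFP response relative to DMSO above a set limit, near the screen mean plus 3 SD, cut at about 150% in these data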;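 further: ratio of well median GFP fluorescence to mean of DMSO wells on the plate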
RPL19A-GFP yeast – alters RPL19A-GFP fluorescence in TOR pathway yeast screen | S. cerevisiae RPL19A-GFP strain, flow cytometry, 3 h; active compounds read low | percent response vs DMSO, % at 10 µM | 330,000 compounds, 0.3% hits | AID 2025;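 active means percent response vs DMSO below 50%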;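 further: median channel GFP fluorescence of the barcoded RPL19A-GFP strain; ratio of sample median GFP to plate DMSO average so 100% = DMSO; lower means less RPL19A-GFP as with rapamycin TOR inhibition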
LAP4 TOR yeast – alters LAP4-GFP fluorescence in TOR pathway yeast screen | 320,000 compounds, 0.34% hits | AID 2023 | GFP response vs DMSO, % at 10 µM | S. cerevisiae LAP4-GFP multiplex, flow cytometry GFP, 3 h; median GFP as percent of DMSO wells;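 active means GFP response vs DMSO above a set limit, about the screen mean plus 3 SD, cut at about 150% in these data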
AGP1 TOR yeast – modulators of TOR pathway AGP1-GFP in S. cerevisiae; S. cerevisiae AGP1-GFP multiplex flow cytometry, 3 h; GFP as percent of DMSO wells; GFP response vs DMSO, % at 10 µM; 320,000 compounds, 0.02% hits; AID 2066;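 active means GFP response relative to DMSO above a set limit, near screen average plus 3 SD, cut at about 150% in these data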;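 further: median GFP channel fluorescence of the gated AGP1 strain per well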
LAP4 cherry2 – yeast LAP4-GFP modulation, second cherry pick. shares compounds with LAP4 TOR yeast. S. cerevisiae LAP4-GFP strain, flow cytometry GFP, 3 h. GFP response vs DMSO, % at 10 µM. 590 compounds, 20% hits;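 active means GFP signal as percent of the solvent control above about 150%, meaning raised reporter expression, limit read from the data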;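 further: ratio of well median GFP fluorescence to plate DMSO mean so 100% = DMSO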
MEP2 cherry2 – reconfirmed MEP2-GFP TOR pathway modulator in yeast. AID 2622. GFP response vs DMSO, % at 10 µM. shares compounds with LAP4 TOR yeast. 590 compounds, 10% hits. S. cerevisiae MEP2-GFP strain, flow cytometry GFP, 3 h;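 active means GFP signal above 150% of the solvent control wells, that is a rise of more than half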;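 further: median channel GFP fluorescence of all gated yeast cells per well; ratio of median GFP to plate DMSO average so 100% = DMSO level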
RPL19A-GFP pick2 – reconfirmed modulator of RPL19A-GFP TOR reporter in yeast; AID 2623; shares compounds with LAP4 TOR yeast; 590 compounds, 3% hits; GFP response vs DMSO, % at 10 µM; S. cerevisiae RPL19A-GFP strain, flow cytometry GFP, 3 h; active compounds read low; 100% means same as DMSO wells;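 active means under 65% GFP response relative to DMSO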;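 further: median GFP channel fluorescence per well over the all cells gate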
CIT2 GFP CP2 – reconfirmed modulator of CIT2-GFP TOR reporter in yeast | shares compounds with LAP4 TOR yeast | S. cerevisiae CIT2-GFP strain, flow cytometry GFP, 3 h; DMSO control wells read 100% | GFP response vs DMSO, % at 10 µM | 590 compounds, 8% hits;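 active means GFP response vs DMSO above about 150%, limit read from the data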;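 further: median green fluorescence per well over all gated yeast cells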
AGP1 GFP CP2 – yeast AGP1-GFP TOR reporter modulation, second cherry pick; shares compounds with LAP4 TOR yeast; S. cerevisiae AGP1-GFP strain, flow cytometry GFP, 3 h; percent response vs DMSO, % at 10 µM; 590 tested, under 10 active;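 active means over 150 percent of DMSO response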;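 further: median GFP channel fluorescence over all cells without mother daughter split; sample median GFP divided by mean DMSO control so 100% equals DMSO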
s288c autofluor – yeast s288c autofluorescence artifact, counter-screen. S. cerevisiae s288c, 520 nm autofluorescence, flow cytometry, 3 h; active compounds read high; zero means same as solvent-only cells. 610 tested, under 10 active. shares compounds with LAP4 TOR yeast. fluorescence change (kMESF span) at 33 µM;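 active means fluorescence span over the dose series, or activity score, above about 33, limit read from the data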
Cmpd fluor yeast – flagged as fluorescent in efflux inhibitor counter-screen; shares compounds with Efflux pump inh; S. cerevisiae AD/pABC3, compound fluorescence, flow cytometry; fluorescence ratio to DMSO, % at 10 µM; 1,700 compounds, 4% hits;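 active means fluorescence ratio to DMSO above its plate's cutoff, the plate mean ratio plus 5 SD, cut at about 210% in these data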;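 further: unstained yeast with no Nile Red so the signal is compound autofluorescence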
CaMdr1 efflux inh – Candida Mdr1 efflux pump inhibition; shares compounds with Efflux pump inh; S. cerevisiae AD/CaMDR1, Nile Red efflux, flow cytometry; inhibition, % at 10 µM; 1,700 compounds, 1% hits; in the data active means inhibition above about 26%;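 further: 0% = DMSO vehicle and 100% = reference inhibitor; higher means more Nile Red retained so more efflux inhibition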
CaCdr2 efflux inh – blocks the Candida albicans Cdr2 efflux pump in yeast. Nile Red retention ratio vs DMSO, % at 10 µM. S. cerevisiae AD/CaCDR2, Nile Red retention, flow cytometry. shares compounds with Efflux pump inh. AID 588520. 1,700 compounds, 4% hits; in the data active means Nile Red retention ratio vs DMSO above about 190%;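 further: higher ratio means more blocking of Cdr2 efflux of the dye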
Cdr1 pump inh – Candida Cdr1 efflux pump inhibition; inhibition, % at 10 µM; 1,700 compounds, 1% hits; shares compounds with Efflux pump inh; S. cerevisiae AD/CaCDR1, Nile Red efflux, flow cytometry;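 active means inhibition above the screen-wide mean plus twice its standard deviation, cut at about 32% in these data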
* = called active by the depositor. This is a sample that favours compounds with a hit; in the whole collection about 1.3% have one here.

CC1(C)CC(=O)C(C(c2ccc(Br)cc2)C2C(=O)CC(C)(C)CC2=O)C(=O)C1 was read as MEP2 TOR yeast 97, Efflux pump inh 0, CIT2 TOR yeast 91, RPL19A-GFP yeast 101, LAP4 TOR yeast 95 and AGP1 TOR yeast 88.
For CCCCN(C)C1=CC2=CC(=C(C#N)C#N)CCC2CC1 (configuration not stated) the results were MEP2 TOR yeast 335*, Efflux pump inh 5.5*, CIT2 TOR yeast 207*, RPL19A-GFP yeast 126, LAP4 TOR yeast 190*, AGP1 TOR yeast 123, LAP4 cherry2 489*, MEP2 cherry2 821*, RPL19A-GFP pick2 152, CIT2 GFP CP2 619*, AGP1 GFP CP2 133, Cmpd fluor yeast 231, CaMdr1 efflux inh 1, CaCdr2 efflux inh 282* and Cdr1 pump inh 1.
Screening Cc1ccnc(N2C(=O)c3cccc4c([N+](=O)[O-])ccc(c34)C2=O)c1 returned MEP2 TOR yeast 312*, Efflux pump inh 0.9*, CIT2 TOR yeast 181*, RPL19A-GFP yeast 111, LAP4 TOR yeast 232*, AGP1 TOR yeast 75, s288c autofluor 6.2, Cmpd fluor yeast 216, CaMdr1 efflux inh 1, CaCdr2 efflux inh 129 and Cdr1 pump inh 1.
`N#C/C(=C\c1ccccn1)c1nc2ccccc2s1` gave MEP2 TOR yeast 752*, Efflux pump inh 1.6*, RPL19A-GFP yeast 166, LAP4 TOR yeast 634*, AGP1 TOR yeast 166*, s288c autofluor 33*, Cmpd fluor yeast 160, CaMdr1 efflux inh 0, CaCdr2 efflux inh 247* and Cdr1 pump inh 1.
C=CCn1c(C)c(/C=C/c2cc[n+](C)cc2)c2ccccc21 was read as MEP2 TOR yeast 286*, Efflux pump inh 1.4*, CIT2 TOR yeast 241*, RPL19A-GFP yeast 129, LAP4 TOR yeast 171*, AGP1 TOR yeast 117, s288c autofluor 5.1, Cmpd fluor yeast 684*, CaMdr1 efflux inh 3, CaCdr2 efflux inh 133 and Cdr1 pump inh 2.
Screening CCOc1cc(C=C2C(=O)c3ccccc3C2=O)ccc1OCC(=O)Nc1ccc(C)cc1 returned MEP2 TOR yeast 109, Efflux pump inh 0, CIT2 TOR yeast 105, RPL19A-GFP yeast 104, LAP4 TOR yeast 109, AGP1 TOR yeast 109, LAP4 cherry2 96, MEP2 cherry2 100, RPL19A-GFP pick2 102, CIT2 GFP CP2 101, AGP1 GFP CP2 100 and s288c autofluor -0.2.
`COc1ccc(/C(C#N)=C/c2ccccn2)cc1` gave MEP2 TOR yeast 110, Efflux pump inh 1.4*, CIT2 TOR yeast 94, RPL19A-GFP yeast 105, LAP4 TOR yeast 97, AGP1 TOR yeast 94, Cmpd fluor yeast 105, CaMdr1 efflux inh 0, CaCdr2 efflux inh 112 and Cdr1 pump inh 0.
For Oc1c(CN2CCCCC2)cc(Br)c2cccnc12 the results were MEP2 TOR yeast 119, Efflux pump inh 0, CIT2 TOR yeast 112, RPL19A-GFP yeast 91, LAP4 TOR yeast 227*, AGP1 TOR yeast 107 and s288c autofluor 1.1.
For O=C1/C(=C/c2ccccn2)SC(=S)N1Nc1ncc(C(F)(F)F)cc1Cl the results were Cmpd fluor yeast 100, CaMdr1 efflux inh 0, CaCdr2 efflux inh 92 and Cdr1 pump inh 0.
CN(C)CCCNC(=S)/N=c1\sccn1Cc1ccccc1Cl was read as MEP2 TOR yeast 103, Efflux pump inh 0, CIT2 TOR yeast 98, RPL19A-GFP yeast 99, LAP4 TOR yeast 93 and AGP1 TOR yeast 97.
For CCCCS(=O)(=O)Nc1ccc(N2CCOCC2)c(S(=O)(=O)N2CCOCC2)c1 the results were MEP2 TOR yeast 107, Efflux pump inh 0, CIT2 TOR yeast 97, RPL19A-GFP yeast 114, LAP4 TOR yeast 79 and AGP1 TOR yeast 98.
For CCOP(=O)(OCC)C(Nc1cccc([N+](=O)[O-])c1)c1ccc(N(C)C)cc1 (configuration not stated) the results were MEP2 TOR yeast 103, Efflux pump inh 0, CIT2 TOR yeast 86, RPL19A-GFP yeast 86, LAP4 TOR yeast 103 and AGP1 TOR yeast 77.
`COc1ccc(NC(=O)N2CCC(C(=O)c3ccc(F)cc3)CC2)cc1` gave MEP2 TOR yeast 147, Efflux pump inh 0, CIT2 TOR yeast 99, RPL19A-GFP yeast 77, LAP4 TOR yeast 400*, AGP1 TOR yeast 76, LAP4 cherry2 105, MEP2 cherry2 110, RPL19A-GFP pick2 97, CIT2 GFP CP2 100 and AGP1 GFP CP2 93.
